{
  "source": "the OligoGym collection",
  "data": [
    {"target": "FRMD4B", "test": "pooled miR-30 sensor sort-seq; sequence = guide strand", "conditions": "shRNA", "values": [
      {"sequence": "TTTCTTTGCAGCTTCCACCAGC", "sensor-assay potency score (higher = more potent)": -0.481},
      {"sequence": "TAGACATTGCCATAGCAGCTGG", "sensor-assay potency score (higher = more potent)": -0.855},
      {"sequence": "TATTAGAAAATTACTCTCCAGT", "sensor-assay potency score (higher = more potent)": 0.00309},
      {"sequence": "TTGCTCTTCACTAACTTCTGAG", "sensor-assay potency score (higher = more potent)": -0.0574},
      {"sequence": "TTGAAGTAGAAACATTCTGTTT", "sensor-assay potency score (higher = more potent)": -1.02}
    ]},
    {"target": "FRRS1", "test": "pooled miR-30 sensor sort-seq; sequence = guide strand", "conditions": "shRNA", "values": [
      {"sequence": "TTCTTCTGAAAGAACACTGCAT", "sensor-assay potency score (higher = more potent)": 0.427},
      {"sequence": "AAGAACACTGCATAACACCGTC", "sensor-assay potency score (higher = more potent)": -0.249},
      {"sequence": "TAACTTCAATCTGATCTCCTGG", "sensor-assay potency score (higher = more potent)": 0.0664},
      {"sequence": "ATAAGCATCATCATCACCCATC", "sensor-assay potency score (higher = more potent)": -0.528},
      {"sequence": "TAACAGTAGTCATCCATGCCAC", "sensor-assay potency score (higher = more potent)": -0.274},
      {"sequence": "TAAATTGCCAACACTGCCTTTT", "sensor-assay potency score (higher = more potent)": -0.275},
      {"sequence": "TTTTATACTTCTCAACAACTGT", "sensor-assay potency score (higher = more potent)": -0.421},
      {"sequence": "TATGCTAACAGTAGTCATCCAT", "sensor-assay potency score (higher = more potent)": 0.0935},
      {"sequence": "TTCAACTCCAGAACAACCTCAG", "sensor-assay potency score (higher = more potent)": 0.767},
      {"sequence": "TTATTCTAGCAGCTGTTCCCAT", "sensor-assay potency score (higher = more potent)": -0.391},
      {"sequence": "TAAGGCACCATGAACCTTCAGA", "sensor-assay potency score (higher = more potent)": -0.182},
      {"sequence": "TGACAAAGTAACTTCAATCTGA", "sensor-assay potency score (higher = more potent)": 0.192}
    ]},
    {"target": "FTL", "test": "pooled miR-30 sensor sort-seq; sequence = guide strand", "conditions": "shRNA", "values": [
      {"sequence": "TTCAGGAGACGCTCGTAGCCCT", "sensor-assay potency score (higher = more potent)": -0.927},
      {"sequence": "TTGATGTCCTGGAAGAGAGCGC", "sensor-assay potency score (higher = more potent)": -0.331},
      {"sequence": "TTTCGAAGAGATACTCGCCCAG", "sensor-assay potency score (higher = more potent)": -0.301},
      {"sequence": "TCGCGGTCGAAATAGAAGCCCA", "sensor-assay potency score (higher = more potent)": -1.25},
      {"sequence": "TAAGCTTCACTTCCTCATCTAG", "sensor-assay potency score (higher = more potent)": -0.516},
      {"sequence": "TTCGAAGAGATACTCGCCCAGC", "sensor-assay potency score (higher = more potent)": -0.73},
      {"sequence": "TTGACCAGGCTGTTGACGGCTG", "sensor-assay potency score (higher = more potent)": -0.48},
      {"sequence": "TTCAGCTGGCTTCTTGATGTCC", "sensor-assay potency score (higher = more potent)": -0.855},
      {"sequence": "TTCCAGAGCCACATCATCGCGG", "sensor-assay potency score (higher = more potent)": -0.592},
      {"sequence": "TTTGCATCTTCAGGAGACGCTC", "sensor-assay potency score (higher = more potent)": -0.792},
      {"sequence": "TAGGAAGTGAGTCTCCAGGAAG", "sensor-assay potency score (higher = more potent)": -1.72},
      {"sequence": "TCTTGATAAGCTTCACTTCCTC", "sensor-assay potency score (higher = more potent)": -0.871},
      {"sequence": "TACCCCACTCATCTTCAGCTGG", "sensor-assay potency score (higher = more potent)": -0.815},
      {"sequence": "TTGCATCTTCAGGAGACGCTCG", "sensor-assay potency score (higher = more potent)": -0.127},
      {"sequence": "TGATAAGCTTCACTTCCTCATC", "sensor-assay potency score (higher = more potent)": -1.37},
      {"sequence": "TTTTACCCCACTCATCTTCAGC", "sensor-assay potency score (higher = more potent)": -1.2},
      {"sequence": "TTCTCCTCGGCCAATTCGCGGA", "sensor-assay potency score (higher = more potent)": -1.13},
      {"sequence": "TTGATAAGCTTCACTTCCTCAT", "sensor-assay potency score (higher = more potent)": -0.312},
      {"sequence": "TCTAGGAAGTGAGTCTCCAGGA", "sensor-assay potency score (higher = more potent)": -0.902},
      {"sequence": "ATCTAGGAAGTGAGTCTCCAGG", "sensor-assay potency score (higher = more potent)": -1.73},
      {"sequence": "ATGAAGATCCAAAAGGGCCTGG", "sensor-assay potency score (higher = more potent)": -0.154},
      {"sequence": "TTCACTTCCTCATCTAGGAAGT", "sensor-assay potency score (higher = more potent)": -0.832},
      {"sequence": "TCCAGAGCCACATCATCGCGGT", "sensor-assay potency score (higher = more potent)": -0.991}
    ]}
  ]
}
